# Results filed as inconclusive are left out. The source made the active and inactive calls. Calls follow the shape of the dose curve; as a rule, active = well fitted cell-killing curve with a large enough effect in the repeat runs; inconclusive = weak or mixed curves, or effect the other way; inactive = no such curve, though single readings can be large or run the other way.
# Experiment: qHTS assay to identify small molecule antagonists of the retinoid-related orphan receptor gamma (ROR-gamma) signaling pathway - cell viability counter screen (AID 1159520); also: nearly all actives have a fitted effect of over 50% in size
# Conditions: Tet-on RORgamma CHO cells viability, ATP luminescence, 16 h; series mostly up to 92.4 µM; activity, negative = cytotoxicity: at the top concentration
# From the text: U.S. Tox21 Program National Center for Advancing Translational Sciences [NCATS] NIH Chemical Genomics Center [NCGC] U.S. Environmental Protection Agency [EPA] National Institutes of Environmental Health Sciences [NIEHS] National Toxicology Program [NTP] U.S. Food and Drug Administration [FDA] Tox21 Assay Overview: Nuclear steroid hormone receptors are involved in many biological processes including inflammatory responses, cell proliferation, and apoptosis. Environmental factors or compounds disrupting these nuclear receptor pathways and gene expression may promote susceptibility to immunotoxicants and autoimmune diseases. One important group of these expression factors are the retinoid-related orphan receptors. To assess compounds that may interfere with the retinoid-related orphan receptor gamma (ROR-gamma) transcription factor, a cell-based luciferase assay was used. The CHO cell-based assay utilizes a TET-inducible ROR expression factor and ROR response element-LUC reporter gene. Reporter gene activity was induced using Doxycycline Hyclate and measured after 16 hr incubation. Tet-on ROR gamma CHO cells were used to screen against the Tox21 10K compound library for cytotoxicity by measuring the viability of the cells based on the quantitation of the ATP.
# Tox21 Assay Protocol Summary: Tet-on ROR gamma CHO cells were dispensed at 1,000 cells in 4 uL of culture medium per well into white wall/solid bottom 1536-well plates using a Multidrop Combi (Thermo Scientific, Waltham, MA) dispenser. Following incubation at 37 C and 5% CO2 for 4 hr, 23 nL of compounds dissolved in DMSO, positive controls or DMSO only were transferred by a Pintool station (Kalypsys, San Diego, CA) and after 2 hr incubation at 37 C, one ul of 1 uM (final concentration) of Doxycycline Hyclate was added to all the wells by using a Flying Reagent Dispenser (FRD) (Aurora Discovery, San Diego, CA). After 16 hr incubation at 37 C and 5% CO2, 5 uL of CellTiter-Glo reagent (Promega Corporation, Madison, WI) was added to each assay plate using FRD. After 30 min incubation at room temperature, luminescence was quantified on a ViewLux plate reader (Perkin Elmer, Waltham, MA).
# % is scaled to controls: 0 for no effect and ±100 for the full control effect.
row,Compound,"activity, negative = cytotoxicity"
1,CCCCCCCCCCCCCCCC/C=C/C1CC(=O)OC1=O (stereo not given),-3.84% [at 42.5 µM] (inactive)
2,CCCC(=O)C(CC)Sc1ccoc1C (stereo not given),-13% (inactive)
3,CC(=O)c1ccc2ccc3ccccc3c2c1,-18.6% (inactive)
4,CC(=O)OC1CCC(C(C)(C)C)CC1 (stereo not given),1.61% (inactive)
5,O=P(O)(O)C(O)(Cc1cccnc1)P(=O)(O)O,1.17% [at 42.5 µM] (inactive)
6,CCCC(=O)OC,5.91% (inactive)
7,CC(C)(C)C(=O)CCc1ccc(Cl)cc1,1.45% (inactive)
8,C[C@@H]1CC[C@@]2(OC1)O[C@H]1C[C@H]3[C@@H]4CC[C@H]5C[C@@H](O)CC[C@]5(C)[C@H]4CC(=O)[C@]3(C)[C@H]1[C@@H]2C,4% [at 8.39 µM] (inactive)
9,C=CC(=O)OCC[N+](C)(C)C,6.46% (inactive)
10,C/C=C/C(=O)CCCC,0.0502% (inactive)
11,CCCC(C)C(O)CC (stereo not given),0.487% (inactive)
12,COC(=O)c1ccccc1Cl,2.2% (inactive)
13,CCCCN(CCCC)CCCCCCN(CCCC)CCCC,-14.6% (inactive)
14,C[n+]1ccccc1/C=N/O,1.55% [at 42.5 µM] (inactive)
15,NNC(=O)OCc1ccccc1,-20.4% (inactive)
16,CCCCN=C(N)N=C(N)N,0.935% [at 42.5 µM] (inactive)
17,CCCCCCC(=O)c1ccccc1,-8.03% (inactive)
18,CN(C)CCCN(C)C,11.1% [at 8.39 µM] (inactive)
19,COc1ccc(Cl)cc1C,-5.29% (inactive)
20,CN(C)CCC[C@@]1(c2ccc(F)cc2)OCc2cc(C#N)ccc21,2.17% [at 42.5 µM] (inactive)

row,Compound,"activity, negative = cytotoxicity"
1,O=Cc1ccccc1S(=O)(=O)O,1.27% (inactive)
2,N=C(N)S(=O)O,9.06% (inactive)
3,Cc1cccc(N)n1,3.23% (inactive)
4,CCC(C)c1nccnc1OC (stereo not given),11.3% (inactive)
5,CC/C=C/CCCCCCCCCCOC(C)=O,1.8% (inactive)
6,C/C=C(\C)C=O,0.0337% (inactive)
7,CC(=O)c1ccc(O)c(C(N)=O)c1,0.505% [at 42.5 µM] (inactive)
8,N=C(N)N1CCc2ccccc2C1,7.51% [at 8.39 µM] (inactive)
9,CCN(CC)CC,10% (inactive)
10,Cc1ccc2ccccc2n1,7.11% (inactive)
11,COc1cc(NS(=O)(=O)c2ccc(N)cc2)ncn1,1.14% [at 42.5 µM] (inactive)
12,COC(=O)/C=C(\C)CCC=C(C)C,-0.0508% (inactive)
13,Cc1cc(=O)oc2cc(O[C@@H]3SC[C@@H](O)[C@H](O)[C@H]3O)ccc12,2.49% [at 42.5 µM] (inactive)
14,CCCCC(O)/C=C(C)/C=C/C=C/C(=O)N1CCCC1=O (stereo not given),3.54% [at 42.5 µM] (inactive)
15,CCCCCCCCOCCC#N,-4.53% (inactive)
16,CC[C@@]1(c2ccccc2)NC(=O)N(C)C1=O,0.972% [at 42.5 µM] (inactive)
17,C=CCN1CCc2nc(N)sc2CC1,8.56% [at 42.5 µM] (inactive)
18,N=C(N)N,1.84% [at 42.5 µM] (inactive)
19,CCCCC(CC)CCC(CC(C)C)OS(=O)(=O)O (stereo not given),2.7% (inactive)
20,CCCCCCCCCCCCCCBr,-1.97% (inactive)
